In ChEMBL document CHEMBL3988442, “University of Dundee, Small-Polar-MMV Screening Library” (2021) one finds Percent Effect data, which are given here for 10 molecules.

Set-up in all cases: scale not given: direction of the effect not stated beside the values
Experiment [1] deals with Protein translocase subunit SecA (Escherichia coli (strain K12)) (UniProt P10408). Briefly: Assay to Identify E. coli SecA ATPase Inhibitors. It counts as functional. The settings on record: 30 µM.
The target in experiment [2] is T1, Ubiquitin-activating enzyme e1, putative (Leishmania donovani (strain BPK282A1)) (UniProt E9BSI1).
T1 sequence (whole entry): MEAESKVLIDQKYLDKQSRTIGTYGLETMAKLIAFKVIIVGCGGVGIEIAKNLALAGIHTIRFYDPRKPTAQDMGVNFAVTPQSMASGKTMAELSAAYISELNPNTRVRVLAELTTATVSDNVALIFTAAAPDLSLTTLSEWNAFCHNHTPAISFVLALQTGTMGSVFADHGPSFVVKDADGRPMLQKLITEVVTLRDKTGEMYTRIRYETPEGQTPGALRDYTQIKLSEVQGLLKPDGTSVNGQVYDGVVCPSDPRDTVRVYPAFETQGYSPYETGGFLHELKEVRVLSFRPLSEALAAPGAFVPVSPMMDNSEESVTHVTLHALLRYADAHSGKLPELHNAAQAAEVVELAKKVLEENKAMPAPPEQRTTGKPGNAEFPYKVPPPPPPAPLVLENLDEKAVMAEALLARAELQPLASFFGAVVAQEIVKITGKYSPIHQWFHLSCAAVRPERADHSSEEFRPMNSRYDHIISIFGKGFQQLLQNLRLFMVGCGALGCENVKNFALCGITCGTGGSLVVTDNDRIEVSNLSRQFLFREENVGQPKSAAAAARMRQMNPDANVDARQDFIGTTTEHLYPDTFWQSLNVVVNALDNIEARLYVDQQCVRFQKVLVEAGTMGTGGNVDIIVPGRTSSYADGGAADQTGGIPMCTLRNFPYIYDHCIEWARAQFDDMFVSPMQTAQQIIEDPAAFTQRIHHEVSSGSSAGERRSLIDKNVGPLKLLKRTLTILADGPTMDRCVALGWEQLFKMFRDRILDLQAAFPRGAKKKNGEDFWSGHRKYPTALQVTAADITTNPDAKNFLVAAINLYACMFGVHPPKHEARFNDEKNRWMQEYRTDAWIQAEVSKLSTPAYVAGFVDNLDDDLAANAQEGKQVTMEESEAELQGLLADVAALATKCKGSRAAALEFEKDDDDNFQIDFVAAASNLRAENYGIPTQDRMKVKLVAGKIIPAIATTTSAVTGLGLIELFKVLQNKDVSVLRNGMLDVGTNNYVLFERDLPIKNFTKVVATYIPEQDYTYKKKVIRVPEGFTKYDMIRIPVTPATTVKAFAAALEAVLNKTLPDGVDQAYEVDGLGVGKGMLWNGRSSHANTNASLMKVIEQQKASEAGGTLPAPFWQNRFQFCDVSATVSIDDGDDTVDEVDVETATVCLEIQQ
Briefly: Leishmania donovani Ubiquitin Activating Enzyme (LdE1). The format is functional. The settings on record: 30 µM.

For experiment [3], the target named is AMP-activated protein kinase, AMPK (Homo sapiens) (UniProt P54646+O43741+P54619+Q9UGJ0+Q9Y478+Q13131+Q9UGI9). Briefly: AMP-dependent Kinase enzyme assay. An in vitro enzyme assay that detects ADP turnover that is directly proportional to AMPK activity. This uses naive AMPK that is activated during the assay with MK-8722. The format is functional. The settings on record: 30 µM.

Experiment [4] concerns the target Sialic acid-binding Ig-like lectin 9 (Homo sapiens) (UniProt Q9Y336). As to the kind of experiment: Hs-Siglec9 ALPHAscreen SOP 20170721. The settings on record: 10 µM. In general terms: Alpha assays give light when donor and acceptor beads are brought close together.
Another experiment relates to Trypanosoma cruzi. Briefly: Trypanosoma cruzi phosphomannomutase and mannose-1-phosphate guanylyltransferase assay. It counts as functional. To be noted: 10 µM.
Experiment [5] concerns the target T2, Arginase-2, mitochondrial (Homo sapiens) (UniProt P78540).
T2 sequence (whole entry): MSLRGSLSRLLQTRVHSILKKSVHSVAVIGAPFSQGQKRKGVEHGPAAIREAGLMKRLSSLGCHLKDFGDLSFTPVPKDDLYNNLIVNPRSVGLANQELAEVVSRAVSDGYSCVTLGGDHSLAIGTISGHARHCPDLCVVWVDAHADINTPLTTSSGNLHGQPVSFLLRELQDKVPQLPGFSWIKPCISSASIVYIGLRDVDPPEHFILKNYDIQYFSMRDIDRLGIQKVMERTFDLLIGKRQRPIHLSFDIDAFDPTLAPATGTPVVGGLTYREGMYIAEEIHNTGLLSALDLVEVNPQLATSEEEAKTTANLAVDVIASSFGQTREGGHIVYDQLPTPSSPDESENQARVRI
As to the kind of experiment: in vitro enzyme assay to detect the production of urea directly proportional to the activity of Arginase II. Note: in the data most compounds retested in dose-response had high values. To be noted: 33.3 µM. It counts as functional.

Experiment [6] has as its target T3, Proteasome subunit beta (Trypanosoma cruzi) (UniProt O96673).
T3 sequence (whole entry): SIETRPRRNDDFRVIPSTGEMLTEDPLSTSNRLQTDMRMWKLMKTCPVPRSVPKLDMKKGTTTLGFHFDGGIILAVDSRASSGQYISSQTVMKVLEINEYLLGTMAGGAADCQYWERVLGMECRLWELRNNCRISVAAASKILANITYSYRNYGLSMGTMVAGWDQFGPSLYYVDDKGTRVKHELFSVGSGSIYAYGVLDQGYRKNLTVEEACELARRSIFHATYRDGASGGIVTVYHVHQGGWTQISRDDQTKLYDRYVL
As to the kind of experiment: Trypanosoma cruzi proteasome chymotrypsin-like activity (TcProtChymo) assay. Note: in the data most compounds retested in dose-response had high values. It counts as functional. The settings on record: 9.37 µM.

The species named for a further experiment is Homo sapiens. Briefly: To identify inhibition of the IFN signalling (Jak-Stat) pathway via expression of an eGFP reporter gene under the control of an IFN-stimulated response element (ISRE) containing MxA promoter. It counts as functional. To be noted: 30 µM. (In general: In a reporter assay the amount or activity of a reporter protein is the signal.)

Experiment [7] has as its target T4, Tyrosyl-tRNA synthetase, putative (Trypanosoma cruzi (strain CL Brener)) (UniProt Q4DSP6).
T4 sequence (whole entry): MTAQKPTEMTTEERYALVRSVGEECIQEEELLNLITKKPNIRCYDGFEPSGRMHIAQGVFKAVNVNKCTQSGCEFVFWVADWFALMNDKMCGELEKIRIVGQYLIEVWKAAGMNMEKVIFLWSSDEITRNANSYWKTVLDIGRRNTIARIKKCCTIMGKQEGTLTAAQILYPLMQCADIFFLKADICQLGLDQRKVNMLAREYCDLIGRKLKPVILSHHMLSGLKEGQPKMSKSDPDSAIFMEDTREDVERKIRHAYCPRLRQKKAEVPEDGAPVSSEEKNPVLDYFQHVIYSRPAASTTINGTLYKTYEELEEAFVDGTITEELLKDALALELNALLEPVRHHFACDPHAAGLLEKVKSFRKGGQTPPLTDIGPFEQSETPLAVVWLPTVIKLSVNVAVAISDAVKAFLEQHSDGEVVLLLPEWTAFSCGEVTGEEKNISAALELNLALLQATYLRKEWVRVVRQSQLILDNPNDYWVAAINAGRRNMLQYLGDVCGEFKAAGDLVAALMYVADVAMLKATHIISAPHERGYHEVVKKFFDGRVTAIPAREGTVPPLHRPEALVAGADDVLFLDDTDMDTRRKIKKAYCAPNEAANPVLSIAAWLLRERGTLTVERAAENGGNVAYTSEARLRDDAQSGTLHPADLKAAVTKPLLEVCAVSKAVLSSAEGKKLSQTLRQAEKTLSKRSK
Briefly: Trypanosoma cruzi tyrosyl tRNA synthetase (TcYRS) _High Tyrosine SOP. Note: in the data most compounds retested in dose-response had high values. It counts as functional. The settings on record: 30 µM.

Experiment [8] addresses T4, Tyrosyl-tRNA synthetase, putative (Trypanosoma cruzi (strain CL Brener)). As to the kind of experiment: Trypanosoma cruzi tyrosyl tRNA synthetase (TcYRS) SOP. It counts as functional. The settings on record: 30 µM.
In experiment [9] the target is Chromo domain-containing protein 1 (Saccharomyces cerevisiae (strain ATCC 204508 / S288c) (Baker's yeast)) (UniProt P32657). As to the kind of experiment: ScCHD-1 Enzyme Inhibition Assay. Note: in the data most compounds retested in dose-response had high values. The settings on record: 30 µM. It counts as functional.

For some assays here: Results with a measured potency or affinity are listed apart.

Chain of Protein translocase subunit SecA (Escherichia coli (strain K12)) (P10408 whole entry): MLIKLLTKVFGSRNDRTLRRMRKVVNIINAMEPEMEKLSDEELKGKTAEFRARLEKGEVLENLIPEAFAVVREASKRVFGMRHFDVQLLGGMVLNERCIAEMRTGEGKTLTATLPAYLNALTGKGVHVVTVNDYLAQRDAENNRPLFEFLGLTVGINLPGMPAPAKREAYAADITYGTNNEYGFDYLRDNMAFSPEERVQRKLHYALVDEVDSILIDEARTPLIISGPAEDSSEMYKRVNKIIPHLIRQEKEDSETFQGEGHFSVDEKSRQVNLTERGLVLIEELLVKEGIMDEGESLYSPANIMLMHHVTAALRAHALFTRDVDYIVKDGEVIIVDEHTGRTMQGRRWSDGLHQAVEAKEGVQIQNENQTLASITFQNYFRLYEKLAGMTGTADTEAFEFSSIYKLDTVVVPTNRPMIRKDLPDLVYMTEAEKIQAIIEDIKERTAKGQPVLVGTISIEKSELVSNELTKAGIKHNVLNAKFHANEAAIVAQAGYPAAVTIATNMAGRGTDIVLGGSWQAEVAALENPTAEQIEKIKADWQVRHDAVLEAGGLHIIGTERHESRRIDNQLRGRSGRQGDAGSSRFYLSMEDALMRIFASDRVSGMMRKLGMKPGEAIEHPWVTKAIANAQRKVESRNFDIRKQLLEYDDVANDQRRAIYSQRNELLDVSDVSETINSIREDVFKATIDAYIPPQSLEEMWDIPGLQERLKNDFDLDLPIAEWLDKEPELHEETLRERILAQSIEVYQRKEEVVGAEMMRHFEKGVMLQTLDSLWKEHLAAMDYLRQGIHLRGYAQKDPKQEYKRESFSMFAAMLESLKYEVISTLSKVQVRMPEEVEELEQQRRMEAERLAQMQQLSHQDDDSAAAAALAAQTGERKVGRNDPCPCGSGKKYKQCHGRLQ
Chain of Sialic acid-binding Ig-like lectin 9 (Homo sapiens) (Q9Y336 whole entry): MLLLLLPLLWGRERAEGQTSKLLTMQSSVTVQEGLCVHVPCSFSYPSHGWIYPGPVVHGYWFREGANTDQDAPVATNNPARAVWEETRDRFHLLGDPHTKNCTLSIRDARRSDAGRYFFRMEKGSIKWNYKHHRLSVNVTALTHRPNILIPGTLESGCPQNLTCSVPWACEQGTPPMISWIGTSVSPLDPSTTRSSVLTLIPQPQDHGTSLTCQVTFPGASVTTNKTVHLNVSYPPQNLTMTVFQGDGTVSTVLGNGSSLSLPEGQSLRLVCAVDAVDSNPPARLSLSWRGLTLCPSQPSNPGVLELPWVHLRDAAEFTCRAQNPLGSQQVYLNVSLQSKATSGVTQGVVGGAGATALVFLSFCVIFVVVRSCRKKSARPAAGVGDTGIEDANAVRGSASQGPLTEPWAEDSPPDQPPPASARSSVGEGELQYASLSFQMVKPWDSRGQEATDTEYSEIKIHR
Chain of Chromo domain-containing protein 1 (Saccharomyces cerevisiae (strain ATCC 204508 / S288c) (Baker's yeast)) (P32657 whole entry, the tested form may be a part): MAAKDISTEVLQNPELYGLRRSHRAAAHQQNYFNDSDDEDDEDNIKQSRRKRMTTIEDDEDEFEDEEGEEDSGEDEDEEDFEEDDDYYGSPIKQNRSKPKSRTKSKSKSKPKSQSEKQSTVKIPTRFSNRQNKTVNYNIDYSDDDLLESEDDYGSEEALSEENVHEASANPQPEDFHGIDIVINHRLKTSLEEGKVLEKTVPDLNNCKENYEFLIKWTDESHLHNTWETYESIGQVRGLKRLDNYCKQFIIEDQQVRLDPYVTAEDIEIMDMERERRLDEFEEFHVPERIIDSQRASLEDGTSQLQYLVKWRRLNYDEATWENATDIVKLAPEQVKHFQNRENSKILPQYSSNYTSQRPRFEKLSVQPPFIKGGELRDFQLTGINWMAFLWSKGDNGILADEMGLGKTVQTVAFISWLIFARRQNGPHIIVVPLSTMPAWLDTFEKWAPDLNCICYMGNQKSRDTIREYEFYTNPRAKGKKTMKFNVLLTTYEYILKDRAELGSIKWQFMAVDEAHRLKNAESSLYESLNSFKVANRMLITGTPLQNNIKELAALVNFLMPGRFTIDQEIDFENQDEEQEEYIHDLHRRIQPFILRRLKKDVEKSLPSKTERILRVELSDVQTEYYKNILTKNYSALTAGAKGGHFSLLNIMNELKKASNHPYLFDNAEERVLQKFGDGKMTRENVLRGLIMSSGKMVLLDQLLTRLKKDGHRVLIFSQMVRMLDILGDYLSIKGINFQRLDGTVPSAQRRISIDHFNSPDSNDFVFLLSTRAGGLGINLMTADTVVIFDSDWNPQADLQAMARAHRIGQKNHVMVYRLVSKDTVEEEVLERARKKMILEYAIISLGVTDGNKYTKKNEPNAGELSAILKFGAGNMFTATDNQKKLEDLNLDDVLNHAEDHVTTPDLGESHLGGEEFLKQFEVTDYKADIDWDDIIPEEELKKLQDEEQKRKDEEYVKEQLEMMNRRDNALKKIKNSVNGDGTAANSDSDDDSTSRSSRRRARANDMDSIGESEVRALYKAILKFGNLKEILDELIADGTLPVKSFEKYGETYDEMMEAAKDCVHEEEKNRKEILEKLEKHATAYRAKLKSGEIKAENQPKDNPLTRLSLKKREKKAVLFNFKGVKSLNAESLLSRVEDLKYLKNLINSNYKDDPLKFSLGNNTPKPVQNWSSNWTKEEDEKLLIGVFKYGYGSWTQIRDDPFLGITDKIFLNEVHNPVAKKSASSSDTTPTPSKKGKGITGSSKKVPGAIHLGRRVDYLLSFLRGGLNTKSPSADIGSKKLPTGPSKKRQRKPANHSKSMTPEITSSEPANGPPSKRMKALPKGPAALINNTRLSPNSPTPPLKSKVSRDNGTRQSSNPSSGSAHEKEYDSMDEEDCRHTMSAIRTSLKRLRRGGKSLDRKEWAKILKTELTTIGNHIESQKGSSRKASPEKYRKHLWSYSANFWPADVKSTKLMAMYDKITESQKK

`O=C(NCC1CC1)[C@H]1C[C@H]2OCC[C@H]2N(Cc2ccoc2)C1`: the Percent Effect in experiment [1] is -0.0445%; in experiment [2], 21.6%; in experiment [3], 4.14%; in [4] it was -14%; with Trypanosoma cruzi it was 1.86%; in experiment [5] it was 6.69%. In addition, the Percent Effect in experiment [6] is 6.09%; in the experiment filed under Homo sapiens, 32.6%; in [7] it was 3.24%; in experiment [8], 15.4%; in [9], -0.46%.
In the case of `CCc1c(C(=O)N2CCN(CC(N)=O)CC2)cnn1C(C)(C)C`, the Percent Effect in experiment [1] is -6.88%; in [2] it was 13.2%; in experiment [3], -1.82%; in experiment [4], 18.1%; in the experiment with Trypanosoma cruzi it was 5.32%; in experiment [5], 3.6%. Besides, the Percent Effect in experiment [6] was 11.9%; in the experiment filed under Homo sapiens it was -6.74%; in [7], 4.43%; in [8] it was 11.1%; in [9], -7.68%.
Turning to `Cc1nccn1CCCC(=O)N1CCC(Nc2cccnn2)CC1`, the Percent Effect in [1] is -3.42%; in [2], 5.41%; in experiment [3] it was -7.19%; in [4], 11.7%; in the experiment on Trypanosoma cruzi it was 4.43%; in [5], -1.6%. In addition, the Percent Effect in [6] was 3.06%; in the experiment filed under Homo sapiens it was 1.39%; in [7] it was 2.46%; in experiment [8], 16.1%; in experiment [9], -8.26%.
`COc1c(CNC2CCCc3ccccc32)c(C)nn1C` (stereo not given): the Percent Effect in experiment [1] was -7.16%; in [2], 21.6%; in [3], -16.2%; in experiment [4], 24%; in the experiment on Trypanosoma cruzi, 4.79%; in experiment [5] it was 2.23%. The Percent Effect is 12.4% in experiment [6]; 7.25% in the experiment listed under Homo sapiens; 2.15% in experiment [7]; 13.6% in experiment [8]; -5.73% in [9].
Take `CC1Cc2ccccc2N1Cc1occc1C(=O)OCC(N)=O` (stereo not given): the Percent Effect was -4.31% in experiment [1]; 11% in [2]; 7.16% in [3]; 10.7% in experiment [4]; 4.56% in the experiment on Trypanosoma cruzi; -3.99% in [5]. The Percent Effect is 5.91% in experiment [6]; 17% in the experiment filed under Homo sapiens; 8.33% in experiment [7]; 13.6% in experiment [8]; -3.53% in experiment [9].
With `CCN1CCCC(CNC(=O)C2(c3cccc(Cl)c3)CC2)C1` (stereo not given), the Percent Effect was -4.26% in [1]; 6.33% in experiment [2]; 0.975% in [3]; 3.63% in [4]; -5.85% with Trypanosoma cruzi; -2.8% in [5]. Besides, the Percent Effect in experiment [6] is 14.6%; in the experiment listed under Homo sapiens it was 8.9%; in [7], 7.29%; in [8], 15.2%; in [9], -13.8%.
On to `Cc1ccc(N2CCCN(C(=O)C(C(C)C)n3cncn3)CC2)nn1` (stereo not given), for which the Percent Effect in [1] is -1.22%; in experiment [2] it was 16.2%; in [3], -7.95%; in [4] it was 9.29%; in the experiment on Trypanosoma cruzi, 3.62%; in experiment [5], 2.03%. Further, the Percent Effect in [6] is 9.16%; in the experiment listed under Homo sapiens it was 9.49%; in experiment [7], 7.92%; in experiment [8], 25.6%; in experiment [9], -6.51%.
For `COc1cc(CCC(=O)NC2CC2)ccc1OCC(F)(F)F`, the Percent Effect in experiment [1] was -2.29%; in [2], 18.4%; in [3], -5.56%; in experiment [4], -6.41%; in the experiment with Trypanosoma cruzi, -10.4%; in [5] it was 2.52%. Moreover, the Percent Effect in experiment [6] was 3.47%; in the experiment filed under Homo sapiens, 3.66%; in experiment [7], 4.43%; in experiment [8], 16.1%; in experiment [9], -1.66%.
`Cc1ccc(CNC(=O)Nc2cc(C(F)(F)F)c[nH]c2=O)cn1`: the Percent Effect was -3.22% in [1]; 6.94% in experiment [2]; 7.59% in [3]; -6.47% in experiment [4]; 0.0972% with Trypanosoma cruzi; 4.42% in experiment [5]. The Percent Effect in [6] was 11.6%; in the experiment filed under Homo sapiens it was -18.5%; in experiment [7], 6.32%; in [8], 12.8%; in experiment [9], -5.05%.
Take `Cc1nn(C)c(N(C)C)c1CNCc1cccc(OCCN(C)C)c1`: the Percent Effect is -0.484% in experiment [1]; 15.8% in experiment [2]; -1.72% in [3]; 5.4% in experiment [4]; -8.08% with Trypanosoma cruzi; -4.98% in [5]. Also, the Percent Effect in experiment [6] was 14.4%; in the experiment filed under Homo sapiens, 23.3%; in experiment [7], -1.47%; in experiment [8], 7.32%; in experiment [9] it was -6.3%.
